{"source": "paper PMC4336329", "about": "(PLoS ONE, 2015)", "note": "Among all 310,000 compounds or so, about 14,000 (4.5%) showed an effect of 50% or more. Effects have a minus sign here. The full list was thinned out, with strong results kept by preference.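 Further: peak tail current of the secondary pulse compared with the same well before compound.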"}
{"molecular_target": "human ether-à-go-go-related gene (hERG) potassium channel (human, UniProt Q12809)", "sequence (Q12809 whole entry, looked up)": "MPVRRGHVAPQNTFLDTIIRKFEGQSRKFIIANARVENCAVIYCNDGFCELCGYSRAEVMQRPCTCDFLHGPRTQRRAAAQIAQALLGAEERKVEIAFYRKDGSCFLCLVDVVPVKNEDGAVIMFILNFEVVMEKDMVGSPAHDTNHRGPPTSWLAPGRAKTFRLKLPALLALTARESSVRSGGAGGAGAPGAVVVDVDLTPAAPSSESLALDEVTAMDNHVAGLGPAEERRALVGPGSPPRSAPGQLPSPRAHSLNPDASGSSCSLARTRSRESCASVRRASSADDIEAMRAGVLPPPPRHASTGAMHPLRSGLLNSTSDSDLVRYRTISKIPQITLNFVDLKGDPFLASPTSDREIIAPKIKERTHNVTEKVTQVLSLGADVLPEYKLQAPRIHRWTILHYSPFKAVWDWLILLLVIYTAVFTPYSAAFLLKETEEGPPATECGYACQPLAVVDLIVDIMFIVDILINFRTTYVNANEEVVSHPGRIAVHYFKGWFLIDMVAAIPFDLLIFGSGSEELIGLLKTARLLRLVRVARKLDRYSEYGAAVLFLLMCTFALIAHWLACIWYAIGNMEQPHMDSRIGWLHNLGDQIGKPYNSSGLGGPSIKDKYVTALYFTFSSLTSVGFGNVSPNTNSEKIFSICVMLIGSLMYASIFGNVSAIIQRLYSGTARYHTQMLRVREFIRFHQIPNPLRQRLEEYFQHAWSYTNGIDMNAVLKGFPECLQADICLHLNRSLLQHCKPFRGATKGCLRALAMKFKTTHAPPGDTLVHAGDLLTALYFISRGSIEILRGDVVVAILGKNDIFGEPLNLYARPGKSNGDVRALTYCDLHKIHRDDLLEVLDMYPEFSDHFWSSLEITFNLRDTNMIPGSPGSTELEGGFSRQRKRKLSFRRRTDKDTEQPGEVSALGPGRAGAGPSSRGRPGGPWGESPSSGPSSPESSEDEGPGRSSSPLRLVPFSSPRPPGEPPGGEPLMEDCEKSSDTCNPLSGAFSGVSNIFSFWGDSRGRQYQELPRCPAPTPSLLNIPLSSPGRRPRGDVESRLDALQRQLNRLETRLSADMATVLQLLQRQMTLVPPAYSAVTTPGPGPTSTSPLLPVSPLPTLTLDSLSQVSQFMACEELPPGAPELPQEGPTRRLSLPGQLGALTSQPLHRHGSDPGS", "assay": "primary screen, population patch clamp on CHO cells stably expressing hERG; higher = less effect of the substance", "units": {"hERG current change (%, negative = inhibition) at 10uM": "%"}}
{"smiles": "CCCc1c(C)c(C#N)c2nc3ccccc3n2c1NCCCN1CCOCC1", "hERG current change (%, negative = inhibition) at 10uM": -44}
{"smiles": "O=C(/C=C/c1cccc(Br)c1)NC1CCN(Cc2ccccc2)CC1", "hERG current change (%, negative = inhibition) at 10uM": -71.1}
{"smiles": "Cc1[nH]c(C)c(S(=O)(=O)N2CCN(c3ccccc3)CC2)c1C(=O)N1CCCC1", "hERG current change (%, negative = inhibition) at 10uM": -10.4}
{"smiles": "Cc1cc2c(cc1S(=O)(=O)CCC(=O)N(C)Cc1ccccc1)OCC(=O)N2", "hERG current change (%, negative = inhibition) at 10uM": -35}
{"smiles": "COc1ccc(-c2cn(-c3ccccc3)c(=S)[nH]2)cc1OC", "hERG current change (%, negative = inhibition) at 10uM": 16.1}
{"smiles": "CCn1nc(C(=O)OCC(=O)c2cc(C)n(Cc3cccs3)c2C)c2ccccc2c1=O", "hERG current change (%, negative = inhibition) at 10uM": 7.14}
{"smiles": "O=C(CNc1ccc2ccccc2c1)N/N=C/c1ccncc1", "hERG current change (%, negative = inhibition) at 10uM": -8.31}
{"smiles": "CCOc1ccc(S(=O)(=O)NCCc2cn3ccccc3n2)cc1", "hERG current change (%, negative = inhibition) at 10uM": -11}
{"smiles": "CN1CCN(C(c2ccc(F)cc2)c2nnnn2Cc2cccs2)CC1.Cl", "note": "(centres unmarked)", "hERG current change (%, negative = inhibition) at 10uM": -21}
{"smiles": "O=C(CN(c1ccccc1)S(=O)(=O)c1ccccc1[N+](=O)[O-])Nc1ccccc1C(=O)N1CCOCC1", "hERG current change (%, negative = inhibition) at 10uM": 3.76}
{"smiles": "Cl.c1ccc(Cn2nnnc2CN2CCCC2)cc1", "hERG current change (%, negative = inhibition) at 10uM": 2.31}
{"smiles": "O=C(CCn1c(=O)[nH]c2ccsc2c1=O)N1CCN(c2cccc(Cl)c2)CC1", "hERG current change (%, negative = inhibition) at 10uM": -52.3}
{"smiles": "COc1ccccc1-[n+]1c(C)cc(/C=C2\\Sc3ccccc3N2C)cc1C.[I-]", "hERG current change (%, negative = inhibition) at 10uM": -69.6}
{"smiles": "Fc1ccc(-c2csc(N3CCSCC3)n2)cc1", "hERG current change (%, negative = inhibition) at 10uM": 17.6}
{"smiles": "CCOc1ccc(Cl)cc1CNCCc1ccc(F)cc1.Cl", "hERG current change (%, negative = inhibition) at 10uM": -48}
{"smiles": "COC(=O)c1ccc(NS(=O)(=O)c2cc3c4c(c2)C(C)C(=O)N4CCC3)cc1", "note": "(centres unmarked)", "hERG current change (%, negative = inhibition) at 10uM": 2.73}
{"smiles": "COCC(C)OC(=O)C(C#N)c1nc2ccccc2nc1N1CCN(Cc2ccccc2)CC1", "note": "(centres unmarked)", "hERG current change (%, negative = inhibition) at 10uM": -31}
{"smiles": "Nc1[nH]n2c(=O)cc(-c3ccccc3)nc2c1N=Nc1ccccc1", "hERG current change (%, negative = inhibition) at 10uM": 11}
{"smiles": "CCNC(=O)OCC12CC3CC(CC(C3)C1)C2", "hERG current change (%, negative = inhibition) at 10uM": -5.85}
{"smiles": "COc1ccc(CCN2CC(C(=O)NCCc3ccc(C(F)(F)F)cc3)CCC2=O)cc1", "note": "(centres unmarked)", "hERG current change (%, negative = inhibition) at 10uM": -46.8}
{"smiles": "COc1cccc(-c2nc(CS(=O)(=O)CC(=O)Nc3cc(F)ccc3F)c(C)o2)c1", "hERG current change (%, negative = inhibition) at 10uM": 8.16}
{"smiles": "COCCNC(=O)CN(C(=O)CCC(=O)Nc1ccccn1)c1ccc(C)c(C)c1", "hERG current change (%, negative = inhibition) at 10uM": 16}
{"smiles": "Cc1onc(-c2c(Cl)cccc2Cl)c1C(=O)n1nnc2ccccc21", "hERG current change (%, negative = inhibition) at 10uM": -3.48}
{"smiles": "COc1cnn(-c2cc(Oc3ccc(C)cc3)ncn2)c(=O)c1Cl", "hERG current change (%, negative = inhibition) at 10uM": 2.74}
{"smiles": "CS(=O)(=O)CCC(C(=O)n1nnc2ccccc21)N1C(=O)c2ccccc2C1=O", "note": "(centres unmarked)", "hERG current change (%, negative = inhibition) at 10uM": -3.22}
{"smiles": "COc1ccccc1Oc1cc(F)nc(N)n1", "hERG current change (%, negative = inhibition) at 10uM": 5.82}
{"smiles": "COc1ccccc1NC(=O)CCc1c(C)nc2c(-c3ccc(F)cc3)c(C)nn2c1C", "hERG current change (%, negative = inhibition) at 10uM": -20.3}
{"smiles": "O=C(O)c1ccc2c3c(cccc13)C(=O)N(c1cccc3ccccc13)C2=O", "hERG current change (%, negative = inhibition) at 10uM": 34.3}
{"smiles": "O=C(Nc1ccc(Cl)c(Cl)c1)NC1CCS(=O)(=O)C1", "note": "(centres unmarked)", "hERG current change (%, negative = inhibition) at 10uM": -8.07}
{"smiles": "N#Cc1cc(F)c(N2CCNCC2)cc1Cl", "hERG current change (%, negative = inhibition) at 10uM": 3.42}
{"smiles": "CCOC(=O)c1cc2c(=O)n3ccccc3nc2n(C(C)C)c1=NC(=O)c1ccncc1", "hERG current change (%, negative = inhibition) at 10uM": -67.5}
{"smiles": "COc1ccc(-n2cnc3cc(C(=O)NC4CCCC4)ccc32)cc1", "hERG current change (%, negative = inhibition) at 10uM": -67.9}
{"smiles": "Cc1occc1C(=O)N/N=C/c1ccc(-c2cccc([N+](=O)[O-])c2)o1", "hERG current change (%, negative = inhibition) at 10uM": 1.37}
{"smiles": "CC(C)(C)NS(=O)(=O)c1cccc(S(=O)(=O)c2cccc(S(=O)(=O)NC(C)(C)C)c2)c1", "hERG current change (%, negative = inhibition) at 10uM": -35.3}
{"smiles": "COC(=O)[C@@]1(Cc2ccccc2)C=C[C@@H](C)N1C(C)=O", "hERG current change (%, negative = inhibition) at 10uM": 2.06}
{"smiles": "C=CCn1c(SCC(=O)Nc2cccc3ccccc23)nnc1-c1cnccn1", "hERG current change (%, negative = inhibition) at 10uM": -39.9}
{"smiles": "COc1cc(OC)cc(C(=O)Nc2c(C)nn(-c3ccccc3)c2C)c1", "hERG current change (%, negative = inhibition) at 10uM": -3.27}
{"smiles": "COc1cccc(NC(=O)CSc2nnc(Cc3cccn3C)n2-c2ccc(F)cc2)c1", "hERG current change (%, negative = inhibition) at 10uM": -15.5}
{"smiles": "COc1ccc(/C=N/NC(=O)c2ccoc2C)cc1O", "hERG current change (%, negative = inhibition) at 10uM": -4.47}
{"smiles": "O=C(COc1ccc(Cl)cc1)NCCCNC(=O)c1cnccn1", "hERG current change (%, negative = inhibition) at 10uM": -10.2}
{"smiles": "COc1ccc(C(=O)Nc2cccc(C(=O)NCc3ccccc3)c2)cc1", "hERG current change (%, negative = inhibition) at 10uM": 4.28}
{"smiles": "COC(=O)c1ccc2c(=O)n(CCN3CCOCC3)c(SCC(=O)Nc3ccc(C)cc3)nc2c1", "hERG current change (%, negative = inhibition) at 10uM": -69.5}
{"smiles": "COCCn1nnnc1CN1CCC(Cc2ccccc2)CC1.Cl", "hERG current change (%, negative = inhibition) at 10uM": -3.18}
{"smiles": "Cc1ccc(S(=O)(=O)N2CCCCC2)cc1NC(=O)c1ccc2c(=O)n3c(nc2c1)CCCCC3", "hERG current change (%, negative = inhibition) at 10uM": -64.1}
{"smiles": "CC1(C(=O)N/N=C/c2ccc3c(c2)OCO3)CC1(Br)Br", "note": "(centres unmarked)", "hERG current change (%, negative = inhibition) at 10uM": -5.57}
{"smiles": "C=C(c1ccccc1O)n1ccnc1", "hERG current change (%, negative = inhibition) at 10uM": 27.8}
{"smiles": "CCN(CC)S(=O)(=O)c1cccc(N=Nc2sc(N)nc2C)c1", "hERG current change (%, negative = inhibition) at 10uM": -12.8}
{"smiles": "Cc1cc(=O)n(CC(=O)Nc2cc(Cl)ccc2C)c(C(C)C)n1", "hERG current change (%, negative = inhibition) at 10uM": -1.59}
{"smiles": "CCCNc1c(NS(=O)(=O)c2ccc(OC)c(OC)c2)c(=O)oc2ccccc12", "hERG current change (%, negative = inhibition) at 10uM": -74.1}
{"smiles": "O=C(NCCCN1CCCC1)c1ccc2c(Cl)c3c(nc2c1)CCCC3", "hERG current change (%, negative = inhibition) at 10uM": -50.1}
{"smiles": "Cc1nc2ccccc2c(C)c1CC(=O)N(C)CC(=O)Nc1cccc(F)c1", "hERG current change (%, negative = inhibition) at 10uM": -55.9}
{"smiles": "CCc1c(C)nc2ncnn2c1N1CCCC(C(=O)NCc2cccs2)C1", "note": "(centres unmarked)", "hERG current change (%, negative = inhibition) at 10uM": -19.1}
{"smiles": "CCOC(=O)C1(CCOc2ccccc2)CCN(Cc2cccc(OCCO)c2)CC1", "hERG current change (%, negative = inhibition) at 10uM": -83.4}
{"smiles": "COc1ccc(CN(C)CC(O)COc2ccc(-c3ccccc3)cc2)cc1OC", "note": "(centres unmarked)", "hERG current change (%, negative = inhibition) at 10uM": -69.4}
{"smiles": "CN(C(=O)c1ccc2c(c1)SC1=NS(=O)(=O)CCN12)C(c1ccccc1)c1ccccc1", "hERG current change (%, negative = inhibition) at 10uM": -61}
{"smiles": "COc1ccc(CNC(=O)C2CCN(C(=O)Cc3ccccc3)CC2)cc1", "hERG current change (%, negative = inhibition) at 10uM": -13.5}
